Most compounds without a hit are left out; they make up all but 4.1% or so of the library.
hcDAF-12 act: H. contortus DAF-12 activation, primary screen | HEK293 hcDAF-12 lit1-tk-luc reporter, luminescence; 0% DMSO, 100% Δ7-dafachronic acid | activation, % at 6.8 µM | hit rate 1.4% among 370,000;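 active = activation above the mean of all tested compounds plus 3 SD, cut at about 5.5% in these data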;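 note: 100% = response to 3 µM Δ7-dafachronic acid high control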
DAX1 inh-1: inhibitors of DAX1 repression of SF-1 activated StAR promoter; inhibition, % at 6.8 µM; hit rate 1.1% among 370,000; HEK293T StAR-luciferase reporter, SF-1/DAX-1 repression relief;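 active = inhibition above the mean over all tested compounds plus 3 SD, cut at about 3.6% in these data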;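 note: 0% = DAX-1 cells with DMSO and 100% = cells lacking DAX-1 with DMSO; higher inhibition means more luminescence from relief of DAX-1 repression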
hgDAF-12 ag: activates the H. glycines DAF-12 receptor ligand-binding domain | hit rate 1.8% among 370,000 | activation, % at 6.8 µM | AID 687014 | HEK293 GAL4-hgDAF12 UAS-luciferase reporter, agonist luminescence; normalized to butyrate control;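 active = activation above a cutoff set at the mean of all screened compounds plus 3 SD, cut at about 10% in these data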;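 note: 0% = DMSO wells and 100% = sodium butyrate wells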
ssDAF12 agonist: S. stercoralis DAF-12 activation, primary screen | HEK293 ssDAF-12/GRIP1 lit1-tk-luc reporter, luminescence; % of 3 µM dafachronic acid response | activation, % at 6.8 µM | hit rate 1% among 370,000;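 active = activation above the mean over all tested compounds plus 3 SD, cut at about 0.9% in these data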;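 note: 0% = DMSO-only wells and 100% = 3 µM delta7-dafachronic acid wells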
DAX1 inh-2: inhibits human nuclear receptor DAX1; P51843; HEK293 Gal4-DAX1 luciferase reporter, luminescence; inhibition, % at 6.75 µM; hit rate 0.99% among 340,000; AID 504766;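 active = inhibition above the mean over all tested compounds plus 3 SD, cut at about 4.2% in these data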;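 note: 0% = DAX1-transfected cells with DMSO and 100% = empty-vector control cells with DMSO; inhibition shows as a rise in luminescence from relieved DAX1 repression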
Target sequence (P51843 207-470 limits assumed): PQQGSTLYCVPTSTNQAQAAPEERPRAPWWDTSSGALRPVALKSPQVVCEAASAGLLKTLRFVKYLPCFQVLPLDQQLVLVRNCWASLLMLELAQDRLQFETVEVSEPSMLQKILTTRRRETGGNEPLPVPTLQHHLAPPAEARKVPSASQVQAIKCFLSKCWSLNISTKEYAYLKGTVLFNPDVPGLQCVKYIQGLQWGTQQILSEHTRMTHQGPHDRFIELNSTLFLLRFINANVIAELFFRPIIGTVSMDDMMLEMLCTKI
Starred values were filed as active, the others as inactive; nt = not tested or not shown.

SMILES	hcDAF-12 act	DAX1 inh-1	hgDAF-12 ag	ssDAF12 agonist	DAX1 inh-2
O=C(O)CSc1nnc(Cc2cccc3ccccc23)n1-c1cc(C(F)(F)F)cc(C(F)(F)F)c1	2.2	-0.1	-0.7	-0.9	5.7*
c1csc(-c2nc3c4ccccc4c4ccccc4c3[nH]2)c1	0.0	-1.1	2.1	-0.3	-0.6
O=C(NNS(=O)(=O)c1ccccc1[N+](=O)[O-])c1cccc(Cl)c1	-1.3	-0.1	-2.2	1.1*	-0.6
O=C(OC12CCCN(C1)/C(=C/c1ccc(Cl)cc1)C2)C1CCCCC1 (centres undefined)	0.6	0.9	-0.6	-1.2	nt
C/C(=N/NC(=O)c1ccccn1)c1ccc(O)cc1	2.9	5.1*	12.6*	0.0	4.6*
COc1ccc(C(=O)c2c[nH]c3ccccc23)cc1	3.7	3.2	11.5*	0.9	2.1
CCOC(=O)C1CCN(C(=O)c2cccc(S(=O)(=O)N3c4ccccc4CC3C)c2)CC1 (centres undefined)	-0.1	1.8	-0.4	-0.4	-0.1
N/C(=N\NC(=O)c1cccs1)c1cc2ccccc2oc1=O	3.1	1.9	11.2*	-0.1	3.5
CC(=O)c1cccc(NC(=O)COC(=O)CCc2ccc(S(=O)(=O)N3CCOCC3)cc2)c1	-0.1	-0.6	1.3	-0.8	4.3*
CCC1CCCCN1C(=O)CSc1nnc2nc(C)cc(C)n12 (centres undefined)	-0.5	4.0*	1.4	-1.7	-0.1
Cc1cc(NC(=O)CSc2nnc(C)n2-c2ccccc2C)no1	-1.1	-0.3	0.8	-0.7	4.2*
O=C(CSc1nc(-c2ccco2)cc(C(F)(F)F)n1)NCCN1CCOCC1	-1.9	-0.2	0.1	-1.4	6.0*
O=C(CN1C(=O)c2ccc([N+](=O)[O-])cc2C1=O)NC1CCS(=O)(=O)C1 (centres undefined)	1.0	-0.2	-2.3	-1.1	5.6*
O=C(NCCCNC(=O)c1ccco1)c1cccc(F)c1	-1.7	0.2	0.1	-1.2	0.0
C1CCc2nc3c(nc2C1)CCCC3	-0.8	0.6	0.9	-1.0	5.0*
c1ccc(-c2ccc(-c3nc(-c4ccccn4)no3)cc2)cc1	-4.7	-1.4	-12.1	-2.7	-5.2
COc1ccc(-c2nc3cc(C)c(Br)c(C)n3c2Cc2ccccc2)cc1OC	-0.8	-1.0	0.3	-0.9	nt
CCc1ccccc1N(CC(=O)NC1CCCCC1)C(=O)CCCC(=O)Nc1ccccn1	-1.9	-0.3	0.3	-0.8	2.5
O=C(O)c1cc2c(cn1)[nH]c1ccccc12	6.3*	0.3	0.8	-0.3	1.9
CCOC(=O)c1ccccc1NC(=O)C1CCCO1 (centres undefined)	0.9	-0.2	-0.7	-1.0	1.5
COc1ccc(Cn2cc(COC(=O)N3CCCC3)nn2)cc1	-0.3	-1.0	0.1	-1.1	nt
Cc1ccccc1OCc1nnc2n1CC(C)S2 (centres undefined)	0.5	-0.7	2.6	0.1	4.6*
Cc1cc2nc(-c3ccc(Cl)cc3)c(CC3CCCCC3)n2c(C)c1Br	6.1*	3.5	3.8	1.4*	nt
COC(=O)CC1(c2ccc(OC)cc2)C(=O)c2ccccc2C1=O	0.9	0.3	-0.3	-2.4	7.1*
O=C(Nc1ccc2c(c1)OCCO2)c1ccc(Cl)c([N+](=O)[O-])c1	2.8	1.4	12.6*	-1.2	3.5
SMILES	hcDAF-12 act	DAX1 inh-1	hgDAF-12 ag	ssDAF12 agonist	DAX1 inh-2
COc1cc(/C=N/Nc2snc(SC)c2C#N)cc(OC)c1OC	-1.0	-1.1	-2.6	-2.0	-3.2
O=C(Nc1ccc(Cl)cc1)c1csc(-c2ccccc2)n1	0.6	0.3	1.3	-1.8	1.0
CCOc1ccc2nc(NC(=O)CSc3nc(SC)ns3)sc2c1	6.1*	0.5	3.5	-0.1	-0.4
COc1ccc(NS(=O)(=O)c2ccc(N3C(=O)CCC3=O)cc2)cc1	-1.3	-1.1	-0.6	-1.7	4.7*
O=C(c1cccs1)n1nc(-c2ccccc2)nc1NCc1ccco1	-1.6	-0.3	-2.9	-1.0	0.1
Cc1cc(=O)[nH]c(SCc2cccc3cccnc23)n1	-0.7	-1.1	0.5	-1.8	5.2*
CC(=O)c1ccc(NC(=O)Nc2ccc3c(c2)nc(C)n3C)cc1	1.7	4.0*	8.9	-0.6	0.4
O=c1ccc(Cl)n[nH]1	0.4	0.2	3.0	-1.2	0.9
COC(=O)[C@]12C[C@H](CC(=O)NCC34CC5CC(CC(C5)C3)C4)C(=O)N(Cc3ccccc3)C1=C[C@H](C(C)(C)C)O[C@@H]2C	-0.5	-0.9	-2.0	-1.4	nt
O=C(C(=O)N1CCC(CNS(=O)(=O)Cc2ccccc2)CC1)c1cccs1	-0.9	1.0	0.9	-0.8	nt
O=C(CSc1ccc(Br)cc1)NC1CCCCCC1	-0.4	-0.1	2.5	1.9*	0.2
C[C@@H]1COc2cc(N3CCCC3)ccc2S(=O)(=O)N1	0.9	0.2	-0.1	-0.6	nt
C=Cn1ccnc1CC(O)c1ccc(OC)cc1 (centres undefined)	-0.5	0.5	-2.0	-1.3	5.8*
Cc1occc1-c1nnc(SCC(=O)N[C@@H]2CCc3ccccc32)n1-c1ccccc1	-0.2	-0.3	-0.2	-1.0	nt
COC(=O)c1cc(N=Cc2c(O)c3ccccc3oc2=O)cc(C(=O)OC)c1	nt	nt	nt	nt	9.2*
Cc1cc(C)c(C)c(S(=O)(=O)Nc2ccc3cn[nH]c3c2)c1C	-0.4	-2.6	-1.4	-0.6	-1.2
O=C(Nc1cc([N+](=O)[O-])c2[nH]c(=O)c3ccccc3c2c1)C(F)(F)F	1.8	3.9*	-2.8	-0.3	1.4
CCOC(=O)C1C(c2ccccc2)C(C(=O)OCC)C1c1ccccc1 (centres undefined)	-3.5	-0.1	0.8	-1.6	0.6
Cn1cc(-c2csc(C(O)c3ccc(F)cc3)n2)cn1 (centres undefined)	0.4	-0.9	-0.6	-0.3	nt
N#CC1=C2SC=C(c3ccc(Br)cc3)N2CCCC1=O	3.3	3.7*	11.3*	-1.1	4.2
O=C(NN1C(=O)C2C(C1=O)C1C=CC2C12CC2)c1cccc(Cl)c1 (centres undefined)	-1.2	0.0	-1.7	-1.2	5.0*
CNS(=O)(=O)c1cc(NC(=O)c2cccc3cccnc23)ccc1C	-3.4	-0.8	2.8	-0.9	-1.4
Cc1ccc(/C=C/c2nnc(-c3cccc(C)c3)o2)cc1	2.1	1.8	7.4	-1.1	1.6
O=C(COc1ccc(-n2ccnc2)cc1)Nc1cccc(Cl)c1	-4.4	-1.8	-2.5	-2.1	-1.3
Cc1nc2c(OCc3ccc(Cl)cc3)cccn2c1N(C)C(=O)CCC1CCCC1	-1.0	-0.6	10.5*	-0.9	nt
Cc1ccc(Oc2ccc(NC(=O)CCC(=O)OCC(=O)c3cccs3)cc2)cc1C	0.7	-0.8	4.6	-1.8	4.5*
COC(=O)[C@]12C[C@H](CC(=O)NCCC(C)C)C(=O)N(Cc3ccc(Cl)cc3Cl)C1=C[C@H](C(C)C)O[C@@H]2C1CC1	-0.5	0.0	-0.9	0.0	nt
O=C(COc1ccccc1[N+](=O)[O-])Nc1cccnc1	-1.2	1.0	7.0	-1.4	0.8
